# Screening results as filed in PubChem.
# Vaccinia pol inh = blocks vaccinia virus processive DNA synthesis; in vitro processive DNA synthesis, absorbance read-out; stronger effect = lower value; 46,000 compounds, 0.94% hits; normalized absorbance, % (no concentration beside the values); AID 493162; in the data active = normalized absorbance mostly below about 85%, no sharp cut-off; inactive = mostly above about 86%
# An asterisk follows results filed as active; ! = not active in a repeat. The entries come from a sample that favours hits as a whole.
SMILES,Vaccinia pol inh
CC(Nc1ccccc1)C(=O)Nc1cc(C(F)(F)F)ccc1Cl (configuration not stated),100
COc1ccc(CCNC(=O)CSc2cn(Cc3ccc(F)cc3)c3ccccc23)cc1OC,98
Cc1ccc(C(=O)c2cccs2)s1,99
COc1ccc(CC(=O)NCC2COc3ccccc3O2)cc1OC (configuration not stated),100
CCOC(=O)c1cc(-c2ccnn2C(=O)c2ccccc2)on1,96
O=C(NC1CCCCC1)Oc1ccccc1-c1nnc2n1CCCCC2,102
O=C(O)CNC(=S)N(Cc1ccccc1)Cc1cccs1,88
Clc1ccc2oc(-c3ccccc3)cc(=NCc3ccco3)c2c1,90
CC(=O)Oc1c(Sc2ccccc2)c(C)nn1C(C)(C)C,83*
CCn1cc(CCCC(=O)O)c2ccccc21,104
Cc1ccc(C(C)C)c(OCC(O)CN2CCN(C)CC2)c1 (configuration not stated),96
CC1CCCCN1C(=O)CSc1nnc(-c2ccccc2)o1 (configuration not stated),95
O=C(CCC1CC(=O)Nc2ccccc21)NCc1ccccc1 (configuration not stated),84
COc1ccc2c(c1OC)CN1CCc3cc4c(cc3C1C2)OCO4 (configuration not stated),100
CCOC(=O)c1cccc2c1-c1ccccc1C2=O,92
O=C1NC(=S)N(c2ccccc2)C(=O)/C1=C/C=C/c1ccco1,53*
CCSC1=C(C#N)C(=O)NC(c2ccc(OC)cc2)S1 (configuration not stated),101
CC1CCN(C(=O)c2cccc3c2SCCC3=O)CC1,105
Cc1ccc(C(=O)OCC(=O)Nc2ccccc2C)cc1C,100
Fc1cnc(Nc2ccc3c(c2)OCO3)nc1Nc1ccc2c(c1)OCO2,95
CN(C)CCc1cc2c(c3c1ccc1ccccc13)OCO2,11*
O=C(O)c1ccccc1NCc1ccccc1Cl,64
COc1ccc(C(=O)N2CCc3cc(OC)c(OC)cc3C2C)cc1 (configuration not stated),91
CC1(C)CC(=O)C=C(NC(=O)Nc2ccccc2)C1,102
Cc1ccc(Nc2ccc(C)cc2)cc1,100
SMILES,Vaccinia pol inh
O=C(NCCCc1ccccc1)c1cnc2ccccn2c1=O,103
O=C(O)c1ccccc1NCc1ccc(Cl)cc1,53*
CC(C(=O)O)N1C(=O)/C(=C/c2ccccc2Cl)SC1=S (configuration not stated),90
CCOC(=O)CSc1nc(C2CC2)cc(-c2ccccc2)c1C#N,99
COc1ccc(C2=NC(C(F)(F)F)(C(F)(F)F)N=C(c3ccccc3C)O2)cc1,101
COC(=O)[C@@]1(O)CC2OC1(C)n1c3ccccc3c3c4c(c5c6ccccc6n2c5c31)C(=O)NC4 (some centres not stated),98
CCc1ccc(-n2c(N(C)Cc3ccccc3)nc3ccccc3c2=O)cc1,90
c1ccc(-c2nsc(NC3Cc4ccccc4C3)n2)cc1,100
O=c1cc(N2CCCCC2)nc2scc(-c3ccccc3)n12,108
CCOC(=O)c1cnc2c(ccc3ccccc32)c1NCCOC(=O)C(C)(C)C,100
CC(=O)Oc1c(Sc2ccccc2)c(C)nn1-c1ccccc1,77*
CN1CCc2c(sc(NC(=O)c3ccc4ncsc4c3)c2C(N)=O)C1,85*
COc1ccc2cc3cc(C(=O)NCCCN4CCCCCC4)sc3nc2c1,40*
CC(C)OC(=O)CSc1ncnc2scc(-c3ccccc3)c12,103
Cc1cc(OCc2nnc3n2CCCCC3)ccc1Cl,89
COc1ccc(CCNC(=O)CSc2ccc(C)cc2)cc1OC,100
Cc1ccc(-c2noc(CN(C3CCCCC3)S(=O)(=O)c3ccccc3)n2)cc1,64*
CC(=NCCc1c(C)[nH]c2ccccc12)c1c(C)[nH]n(-c2nc3ccccc3s2)c1=O,99
COc1cc2c(cc1OC)C(COc1cc(C)cc(C)c1)N(C(=O)Cc1cccs1)CC2 (configuration not stated),101
CN(C)[C@@H]1C(=O)C(C(N)=O)=C(O)[C@@]2(O)C(=O)C3=C(O)c4c(O)cccc4[C@@](C)(O)[C@H]3C[C@@H]12,99
COc1ccc2cc3cc(C(=O)NCCN4CCN(c5ccccc5F)CC4)oc3nc2c1,96
Cc1ccc(C)c(CSc2nncn3c2cc2occc23)c1,91
CCCc1nc2c(o1)CC(C)(C)CC2=O,103
CC(NC(=O)c1ccncc1)C(c1cccs1)N1CCN(Cc2ccccc2)CC1 (configuration not stated),101
COc1ccccc1C(=O)OCC1CCCN2CCCCC12 (configuration not stated),100
SMILES,Vaccinia pol inh
O=C(O)c1cccn2c(=O)c3c4c(sc3nc12)CCCC4,101
O=S(=O)(/C=C/c1ccccc1)Nc1ccc(F)cc1,76*
O=C(O)CN1C(=O)c2cccc3cccc(c23)C1=O,100
CC1CN/C(=C/C(=O)c2ccccc2)C(=O)N1 (configuration not stated),108
CCN(CC)CCOc1ccc2c(c1)C(=O)c1cc(OCCN(CC)CC)ccc1-2,30*
FC(F)(F)c1ccc(Cn2cnc3ccccc32)cc1,106
CCOC(=O)c1c(NC(=O)/C=C\C(=O)O)sc(C)c1-c1ccccc1,63*
O=C(CSc1nnc(SCc2ccc(Cl)cc2)s1)N1CCc2ccccc2C1,101
CCOc1ccc2nc(NC(=O)C(C)C)sc2c1,115
O=C(O)c1ccc(CSCc2ccccc2)o1,92
O=C(CC(=O)c1ccccc1)Nc1cc(C(F)(F)F)ccc1Cl,100
O=C(O)CC(=O)Oc1ccc(Cl)cc1,111
O=C(Cc1ncc(C(F)(F)F)cc1Cl)NCCN1CCCCC1,114
Nc1ccc2c(c1)nc(-c1ccccc1)c1cc(N)ccc12,98
COC(=O)c1sccc1OC,112
CC(C)C1Oc2cc3oc(=O)ccc3cc2/C1=N\O (configuration not stated),97
COC(=O)c1c2c(n3cc4ccccc4cc13)C(=O)c1ccccc1C2=O,99
O=C(O)c1cccc(N2C(=O)/C(=C/c3ccccc3)SC2=S)c1,90*
Brc1ccc2noc(-c3ccccc3)c2c1,100
O=S(=O)(Nc1ccc(Br)cc1)C(F)(F)F,113
CCOc1ccc2sc(C=NC(C)CC)c(O)c2c1 (configuration not stated),100
Cc1ccc(-c2nc3ccccc3s2)cc1,71*
O=C(O)CCNc1ccccc1C(=O)O,100
COc1ccc2cc3[n+](cc2c1OC)CCc1cc2c(cc1-3)OCO2,82*
CNC(=O)n1cc(-c2ccccc2)c(C)n1,100
SMILES,Vaccinia pol inh
Cn1c(-c2ccc3nc(-c4ccc(N)cc4)[nH]c3c2)nc2cc(N)ccc21,89
O=c1cc(-c2ccccc2)oc2cc(O)cc(O)c12,100
Cc1cc(NC(=O)Cc2cccc3ccccc23)no1,90
N=c1oc2ccccc2cc1C(N)=O,101
CC(=O)Nc1nonc1NC(=O)C12CC3CC(CC(C3)C1)C2,106
CC(=O)OCC1=C(C(=O)O)N2C(=O)[C@@H](NC(=O)CSc3ccncc3)[C@H]2SC1,60*
CCc1ccc(C2=NN(CCC(=O)NC(C)CC)C(=O)CC2)cc1 (configuration not stated),103
Cc1cc(-c2ccccc2)nnc1-c1ccccc1,102
CCCSc1nnc(CNC(=O)C23CC4CC(CC(C4)C2)C3)n1CC,101
CC(=O)N1CCN(C(=O)c2cc(-c3ccc(C)cc3)nc3ccccc23)CC1,99
CCC(C(=O)N1CCCCC1)n1ncn2c(cc3occc32)c1=O (configuration not stated),100
C=C1c2cccc(O)c2C(O)=C2C(=O)[C@]3(O)C(O)=C(C(N)=O)C(=O)[C@@H](N(C)C)[C@@H]3[C@@H](O)[C@H]12,55*
COc1ccc(Nc2cc(C(F)(F)F)ccc2Cl)c(C(=O)O)c1,60*
O=C(Nc1ccc(Br)cc1)C12CCN(CC1)Cc1ccccc12,100
